Bioassay records: PubChem BioAssay, several laboratories
The list is not random: actives were taken first. Their share in the collection is about 0.85%.
Keap1-Nrf2 PPI: Keap1-Nrf2 protein-protein interaction inhibitors, primary screen, biochemical, fluorescence polarization, single point; Kelch-like ECH-associated protein 1 (Homo sapiens), Q14145; Keap1 Kelch-Nrf2 peptide fluorescence polarization, 1536-well; inhibition, % at 9.4 µM; hit rate 0.15% among 340,000; in the data active = inhibition above about 12%;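 also: human Keap1 Kelch domain with fluorescein labeled Nrf2 9mer peptide probe; higher means more block of Keap1 binding to Nrf2 peptide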
eLon inh: inhibitors of E. coli Lon protease, primary screen, biochemical, fluorescence polarization | purified E. coli Lon protease | hit rate 0.42% among 360,000 | inhibition, % at 7.94 µM | AID 602123, 2011; in the data active = inhibition above about 13%, passing the limit was not always enough
Target sequence (P0A9M0 whole entry, looked up): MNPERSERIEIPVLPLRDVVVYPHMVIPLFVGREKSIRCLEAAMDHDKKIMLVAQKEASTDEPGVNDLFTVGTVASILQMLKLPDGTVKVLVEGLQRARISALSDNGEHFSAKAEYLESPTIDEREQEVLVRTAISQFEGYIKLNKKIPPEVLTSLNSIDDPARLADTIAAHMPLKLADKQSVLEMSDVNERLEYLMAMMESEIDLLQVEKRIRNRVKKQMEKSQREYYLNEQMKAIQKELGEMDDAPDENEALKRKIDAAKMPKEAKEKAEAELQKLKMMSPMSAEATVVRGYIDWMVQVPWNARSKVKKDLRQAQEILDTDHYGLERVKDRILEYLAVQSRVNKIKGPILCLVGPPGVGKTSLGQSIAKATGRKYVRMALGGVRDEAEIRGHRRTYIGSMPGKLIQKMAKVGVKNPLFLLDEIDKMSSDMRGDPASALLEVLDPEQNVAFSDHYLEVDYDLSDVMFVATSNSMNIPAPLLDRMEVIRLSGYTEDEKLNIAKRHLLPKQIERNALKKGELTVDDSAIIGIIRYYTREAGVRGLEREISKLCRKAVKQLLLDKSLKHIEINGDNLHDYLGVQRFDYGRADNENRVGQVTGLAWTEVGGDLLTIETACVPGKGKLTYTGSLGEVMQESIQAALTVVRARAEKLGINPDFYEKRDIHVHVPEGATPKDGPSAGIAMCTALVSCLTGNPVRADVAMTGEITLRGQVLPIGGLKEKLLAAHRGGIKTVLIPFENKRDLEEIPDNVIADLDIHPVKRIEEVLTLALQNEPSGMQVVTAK
ZTA counter: blocks Epstein-Barr virus ZTA, an EBNA-1 counter-screen; P03206; ZTA-DNA binding, fluorescence polarization; inhibition, % at 11 µM; hit rate 0.15% among 320,000; AID 2234; in the data active = inhibition above about 33%
EBNA-1 inh: EBNA-1 DNA-binding inhibitors, primary screen, biochemical, fluorescence polarization; inhibition, % at 14.8 µM; hit rate 0.34% among 300,000; AID 1950, 2009; in the data active = inhibition above about 28%
C-LANA FP: inhibitors of KSHV C-LANA binding to DNA, primary screen, biochemical, fluorescence polarization, FAM-LBS DNA, MBP-C-LANA, single point. hit rate 0.078% among 340,000. AID 504423, 2011. inhibition, % at 9 µM. Kaposi's sarcoma herpesvirus LANA C-terminal domain (residues 932-1162) DNA binding;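 active = highest replicate inhibition at or above 60% at 9 µM, even if other replicates fall short; inactive = all replicates below 60% inhibition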
E coli Lon conf: E. coli Lon protease inhibitor retest, confirmation, biochemical, fluorescence polarization | shares compounds with eLon inh | purified E. coli Lon | inhibition, % at 7.94 µM | hit rate 31% among 1,400 | AID 602230, 2012; in the data active = inhibition above about 16%
A number is an active result; 0 = inactive; - = no result shown; + = active, no number.

SMILES | Keap1-Nrf2 PPI | eLon inh | ZTA counter | EBNA-1 inh | C-LANA FP | E coli Lon conf
CCOCCn1cnc2sc(C(=O)NCC(=O)OCC)c(C)c2c1=O | 0 | 15.4 | 0 | 0 | 0 | 0
CN(C)S(=O)(=O)c1ccc(N2CCCC2)c(C(=O)NC2CCC(O)CC2)c1 (centres undefined) | 0 | 0 | 0 | 0 | 0 | -
CC(C)Cn1c(CCC(N)=O)nnc1SC(C)C(=O)Nc1ccc2c(c1)OCO2 (centres undefined) | 0 | 0 | 0 | - | 0 | -
Cc1ccc(S(=O)(=O)N[C@@H](Cc2ccccc2)C(=O)N2CCC[C@@H]2C(=O)O)cc1 | 0 | 16.7 | 0 | 0 | 0 | 0
CCOC(=O)/C(C#N)=C(C)/C=C1\Sc2ccccc2N1CC | 0 | 42 | 0 | 0 | 0 | 0
O=c1[nH]nc(CNc2ccc(C(F)(F)F)cc2)c2ccccc12 | 0 | 0 | 0 | 0 | 0 | -
O=C(Nc1nc2c(Cl)cccc2s1)C1CC1 | 0 | 0 | 0 | 0 | 0 | -
CCCCn1nnnc1C(c1ccccc1)N1CCN(CCN2CCOCC2)CC1 (centres undefined) | - | 15 | - | - | - | 0
CC(=O)Nc1ccc(S(=O)(=O)Nc2nc3ccccc3nc2Sc2nncn2C)cc1 | 0 | 19 | 0 | 0 | 0 | 0
CCN(CC)C(=O)C1=C(C)N(Cc2ccc(OC)cc2)C(=O)C(CC(=O)NC2CC2)C1 (centres undefined) | - | 0 | - | - | - | -
COC(=O)c1cc(S(=O)(=O)N2CCC(c3cc(OC)ccc3OC)C2)c[nH]1 (centres undefined) | 0 | 0 | 0 | 0 | 0 | -
O=C(CSc1ccc2c(c1)OCCO2)N1CCN(c2ccccc2O)CC1 | 0 | 20.2 | - | - | 0 | 0
CCN(CC(=O)Nc1ccc(NC(C)=O)cc1)C(=O)c1cccc(N2C(=O)c3ccccc3C2=O)c1 | 0 | 0 | - | - | 0 | -
O=C1c2cccc3c(O)ccc(c23)C(=O)N1Cc1ccccc1 | 0 | + | 0 | 0 | 92 | +
COc1ccccc1C(=O)N1CCN(C(=O)[C@H]2O[C@@H](n3ccc(N)nc3=O)[C@H](O)[C@@H]2O)CC1 | - | 0 | - | - | - | -
O=C(C=Cc1ccccc1)c1cccs1 | 0 | 0 | - | - | 0 | -
CCN(CC)C(=O)CSc1nnc2nnc3cc(OC)ccc3n12 | - | 132 | 0 | 0 | - | 118
CCCN1CCC(NC(=O)CC2C(=O)NCCN2Cc2cccc(OC)c2)CC1 (centres undefined) | 0 | 0 | 0 | 0 | 0 | -
CCOC(=O)C(C)Sc1nnc(Cc2cc(=O)[nH]c(=O)[nH]2)n1-c1ccc(Cl)cc1 (centres undefined) | 0 | 23.9 | 0 | 0 | 0 | 0
Cc1ccc(C)c2nc3sc(C(=O)N4CCOCC4)c(N)c3cc12 | 0 | 0 | 0 | 0 | 0 | -
CSCC[C@H](NC(=O)N1CCn2c1nc1ccccc12)C(=O)NCc1ccco1 | 0 | 0 | 0 | 0 | 0 | -
Cn1c(=O)c(Nc2ccc(O)cc2)c2c3c(cccc31)C(=O)c1ccccc1-2 | 0 | + | 0 | 0 | 0 | 121.1
O=C(CN1C(=O)NC2(CCCCC2)C1=O)N1CCN(S(=O)(=O)c2ccc(Cl)s2)CC1 | 0 | 19 | 0 | - | 0 | 0
NS(=O)(=O)c1ccc(N/N=C/c2ccc(O)c(O)c2O)c([N+](=O)[O-])c1 | 0 | 21 | - | - | 0 | 38
CSCC[C@H](NC(=O)c1ccc(OCC2CCCO2)cc1)c1nc2ccccc2[nH]1 (some centres undefined) | 0 | 0 | - | - | 0 | -
SMILES | Keap1-Nrf2 PPI | eLon inh | ZTA counter | EBNA-1 inh | C-LANA FP | E coli Lon conf
CCn1cnc2cc(NCc3ccc(C)cc3)ccc21 | 0 | 117 | 0 | 0 | 0 | 0
Cc1ccc(S(=O)(=O)n2cc(-c3ccccc3)c(N)n2)cc1 | 0 | 15.0 | 0 | 0 | 0 | 0
O=C(COC(=O)c1ccccc1C(=O)OCC(=O)NCCc1c[nH]c2ccccc12)NCCc1c[nH]c2ccccc12 | 0 | 31.6 | 0 | 0 | 0 | 0
CCOC(=O)c1cc(-c2ccccc2)sc1NC(=O)COC(=O)c1ccc(Cl)c(S(N)(=O)=O)c1 | 0 | 0 | 0 | 0 | 0 | -
O=C(COC(=O)C1CCN(S(=O)(=O)c2cccs2)CC1)c1ccc2c(c1)OCCO2 | 0 | 14.8 | 0 | 0 | 0 | 0
O=C(Cc1ccc(Br)cc1)N1CCN(c2ccccc2O)CC1 | 0 | 24.4 | 0 | 0 | 0 | 0
Nc1ccc2nc(-c3ccccc3)cnc2c1 | 0 | 34 | 0 | 0 | 0 | 107
O=C1Nc2ccccc2/C1=C/c1cnc(-c2ccccc2)[nH]1 | 0 | 81 | 0 | 0 | 0 | 30
COc1cc(C(=O)OCC(=O)Nc2ccccc2C(=O)NC2CC2)c([N+](=O)[O-])cc1OC | 0 | 34.7 | 0 | - | 0 | 0
COC(=O)c1ccc(OC(=O)c2cccnc2SC)cc1 | 0 | 88 | 0 | 0 | 0 | 0
O=C1C(=O)C(Cl)=C(Cl)C(Cl)=C1Cl | - | 40 | - | - | - | 51
C[C@H](NC(=O)CCCOc1ccc(Cl)cc1Cl)c1nnc2ccccn12 | 0 | 0 | 0 | 0 | 0 | -
Cc1ccc(C(=O)Nc2cccc(S(=O)(=O)N3CCCC3)c2)o1 | 0 | 0 | 0 | - | 0 | -
Cc1cc2cc3c(=O)[nH]c(=O)cc-3n(CC(O)C(O)C(O)CO)c2cc1C (centres undefined) | - | 87.4 | - | - | - | 90.5
CCC(=O)N1CCCC(C(=O)NCc2ccc(C(C)C)cc2)CC1 (centres undefined) | - | 0 | - | - | - | -
Cc1ncc([N+](=O)[O-])n1CC(=O)Nc1cccc(C(F)(F)F)c1 | 0 | 29 | 0 | 0 | 0 | 0
O=C(Cc1ccc(NC(=O)C2CCN(C(=O)C3CCC3)CC2)cc1)Nc1cccc(C(=O)N2CCCC2)c1 | 0 | 0 | - | - | 0 | -
O=C(Nc1cccc(C(=O)N2CCCCC2)c1)c1ccccc1 | 0 | 0 | - | - | 0 | -
Cc1ccc(S(=O)(=O)Nc2ccc3c(c2)CC(=O)N([C@H](C)CO)C[C@@H](C)[C@H](CN(C)S(=O)(=O)c2ccccc2)O3)cc1 | 0 | 0 | - | - | 0 | -
COc1c(O)cccc1[C@@H](O)C1CCN(CCc2ccc(F)cc2)CC1 | 0 | 35 | 0 | 0 | 0 | 0
O=C(NCCc1nnc2ccc(N3CCCC3)nn12)c1ccccc1 | 0 | 18.9 | 0 | 0 | 0 | 0
O=C(Cn1cnc2c(NCc3ccccc3)ncnc21)NCc1nc2ccccc2[nH]1 | 0 | 0 | - | - | 0 | -
CCOC(=O)c1csc(COc2ccc(OC)cc2)n1 | 0 | 0 | 0 | 0 | 0 | -
NS(=O)(=O)c1ccc(CCNC(=O)COc2ccc3c4c(c(=O)oc3c2)CCC4)cc1 | 0 | 18 | 0 | 0 | 0 | 0
Cn1nc(C(=O)N2CCN(c3ccccn3)CC2)c2ccccc2c1=O | 0 | 0 | 0 | 0 | 0 | -
O=C(Nc1cccc(C(=O)N2CCCCC2)c1)c1ccc(Cl)cc1 | 0 | 17 | 0 | 0 | 0 | 0
CC(C)(C)c1cc2nc(NCCOc3ccccc3)ccn2n1 | - | 0 | - | - | - | -
CCN1C(=S)N[C@@H](CCc2ccccc2)C(C(=O)OC)=C1C | 0 | 0 | 0 | 0 | 0 | -
CC(=O)OCC(O)C1(O)CCC2C3CCC4=CC(=O)CCC4(C)C3C(O)CC21C (centres undefined) | - | 0 | - | - | - | -
ON(CCc1ccccn1)CCc1ccccn1 | 0 | 38 | - | - | 0 | 25
